In PubChem BioAssay AID504891 (National Center for Advancing Translational Sciences (NCATS), 2011):
The campaign covered roughly 390,000 compounds. About 35 (0.009%) were called active. Another 6% or so got no clear call; they are omitted. The call rests on the fitted dose curve; in most records, active means well fitted inhibition curve with a large enough effect in the polarisation, with a control signal flat (not every such curve was filed as active); inconclusive means small, poorly fitted or top-dose-only effect, or effect the other way, or a change in a side signal; inactive means no such curve, though single readings can be large or run the other way; the % refers to the polarisation. The list comes from a sample in which actives are over-represented; it also holds similar structures and randomly drawn compounds.

Target: Peptidyl-prolyl cis-trans isomerase NIMA-interacting 1 (Homo sapiens) (UniProt Q13526)
Assay: qHTS Assay to Find Inhibitors of Pin1
Conditions: Pin1 FP peptide displacement, HiFluor488, 10 min; series mostly up to 115 µM; activity, negative = inhibition: at the top concentration
Excerpt: NIH Molecular Libraries Probe Production Network [MLPCN]
NIH Chemical Genomics Center [NCGC]
The unique chemical properties of Pro allow for the adoption of two completely distinct amide bond conformations (cis and trans). Peptidyl-prolyl cis/trans isomerases (PPIases) are evolutionary conserved enzymes that catalyze cis/trans isomerization of peptidyl-prolyl peptide bonds. Distinct from all other PPIases such as cyclophilins and FK506-binding proteins (FKBPs), Pin1 binds a subset of phos.Ser/Thr-Pro-containing proteins using its protein-targeting WW domain and isomerizes only specific phos.Ser/Thr-Pro bonds, which cannot be effectively catalyzed by other known PPIases.
Pin1-catalyzed conformational regulation can control a spectrum of activities of many key regulators in diverse cellular processes such as cell growth, genotoxic and other stress responses, immune response, germ cell development, neuronal differentiation and survival. Pin1 has emerged as a novel molecular timer that modulates its multiple targets at various steps of a given cellular process to synergistically control the amplitude and duration of a cellular response or process. Importantly, Pin1 is tightly regulated by multiple levels and its deregulation has an important role in a growing number of pathological conditions, including cancer, Alzheimer's disease, aging, asthma and microbial infection, providing a potentially new therapeutic option.
The goal of this screen is to find small-molecule inhibitors of Pin1 using a fluorescence polarization competition assay. A HiFluor-488-labeled peptide binds to the active site of Pin1 and can be displaced by compounds. Compounds were screened as a concentration-titration series that ranged from 57 uM to 0.7 nM.
NCGC Assay Protocol Summary:
Pin1 (0.6 uM) was dispensed into black, solid 1536-well plates at 2 uL/well in 10 mM HEPES (pH 7.5), 10 mM NaCl, 0.01% Tween20, 1 mM DTT, and 1% glycerol. Then, 23 nL of compounds or DMSO were delivered to each well using a pin tool. Two uL of Pin1-1b-HiFluor488 peptide (10 mM HEPES (pH 7.5), 10 mM NaCl, 0.01% Tween20, 1 mM DTT, and 1% glycerol, 0.02 uM Pin1-1b-HiFluor488) was then dispensed, and plates were incubated at room temperature for 10 min. The plates were measured on a ViewLux plate reader for fluorescence polarization signal using a 480/20 nM nm excitation filter and 540/25 nM nm S and P emission filters with a 20 second exposure. The %Activity was determined from the corrected fluorescence polarization values. Unlabeled Pin1-1c peptide was used as a control (3.5 mM two-fold serial; 20 uM final concentration) along with a 1x (0.3 uM) and 0x (no-enzyme) Pin1 enzyme control to normalize %Activity of identified inhibitors; 0x enzyme values corresponded to 100%Activity (full inhibition), while 1x Pin1 enzyme values were used to normalize 0%Activity (no inhibition).
Concentration-response curves were fitted to the signals arising from the resulting fluorescence polarization. The concentration-effect curves were then classified based on curve quality (r2), response magnitude and degree of measured activity, and compounds were subsequently categorized based on their curve class.
Keywords: Peptidyl prolyl isomerase, Pin1, fluorescence polarization, MLSMR, MLPCN, NIH Roadmap, qHTS, NCGC

Sequence of Peptidyl-prolyl cis-trans isomerase NIMA-interacting 1 (Homo sapiens) (Q13526 whole entry, looked up): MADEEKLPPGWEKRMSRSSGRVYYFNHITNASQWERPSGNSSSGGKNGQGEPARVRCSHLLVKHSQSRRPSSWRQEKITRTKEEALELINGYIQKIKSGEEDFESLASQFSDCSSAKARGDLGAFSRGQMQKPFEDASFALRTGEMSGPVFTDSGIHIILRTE

activity, negative = inhibition, inactive:
CCc1ccccc1NC(=O)N1CCC2(CC1)Oc1ccccc1C(=O)N2Cc1ccccc1F -1.18%
COc1ccc(OC)c(NC(=O)CSc2nc3ccccc3nc2N2CCCCC2)c1 32.3%
COc1ccc(-c2onc(C)c2C)cc1S(=O)(=O)NCc1cccs1 -1.97%
Cc1cc2c(s1)c1cnn(Cc3cc(F)c(Cl)cc3Cl)c(=O)c1n2C -4%
Cc1ccc(-c2nc3ccccn3c2Nc2c(C)cccc2C)o1 -3.86%
CCCCS(=O)(=O)c1oc(-c2cccs2)nc1S(=O)(=O)c1ccccc1 14.3%
CCOc1ccc2oc(=O)cc(CN3CCN(C(=O)c4ccc(F)cc4)CC3)c2c1 -0.135%
COCCNC(=O)CSc1nc(-c2ccccc2)[nH]c1-c1ccc(C)cc1 1.52%
CCN(CC)/[N+]([O-])=N/Oc1cc(O/[N+]([O-])=N/N2CCCC2CO)c([N+](=O)[O-])cc1[N+](=O)[O-] (stereo not given) -3.49%
Cc1cc(C(=O)OCC(=O)N2C(C)CCCC2C)c2ccccc2n1 (stereo not given) 3.11%
N#Cc1nc(NCc2ccc(Cl)c(Cl)c2)c2ncn(CCCO)c2n1 -3.83%
CCOC(=O)c1ccc(NC(=O)CC2C(=O)N(c3ccccc3)C(=O)N2Cc2cccs2)cc1 (stereo not given) 13.3%
Cc1ccc(Cl)cc1NC(=O)Cc1ccc(-n2c(C)nc3cccnc32)cc1 20.3%
O=C(OCC#CCSc1nnc(-c2ccco2)o1)c1ccc(F)cc1 -1.5%
COc1cc(OC)cc(C(=O)Nc2cc3nn(-c4ccccc4)nc3cc2Cl)c1 1.15%
COc1ccc(CC(=O)N2CC(=O)Nc3ccc(Br)cc3C2c2ccc(F)cc2)cc1OC (stereo not given) -0.0112%
O=C1C(F)N([S+](=O)([O-])c2ccc3c(c2)OCCO3)CCN1[S+](=O)([O-])c1c(F)cccc1F (stereo not given) 0.717%
Cc1cc(C)n2ncc(C(=O)Nc3cccc(C#N)c3)c2n1 1.24% [at 28.7 µM]
COc1cccc(C(=O)N(Cc2cccc(Cl)c2)Cc2ccco2)c1 -2.34%
CC(C)(C)c1ccc(C(=O)NCC(c2ccc(Cl)cc2)N2CCOCC2)cc1 (stereo not given) 7.78%
COc1ccc(C2Nc3ccccc3C(=O)N2Cc2ccco2)cc1COc1cccc(NC(C)=O)c1 (stereo not given) 47.2%
Cc1ccc(S(=O)(=O)N2CCN(c3nc(-n4cnc5ccccc54)nc4ccccc34)CC2)cc1 -7.59%
O=C(CSc1nc(-c2cccc(F)c2)[nH]c1-c1ccccc1)Nc1ccc2c(c1)OCO2 16.5%
O=C(CN1c2ccccc2S(=O)(=O)c2ccccc21)Nc1cccc(C(F)(F)F)c1 4.41%
Cc1ccccc1CNC(=O)C(=O)NCC(c1cccs1)S(=O)(=O)c1cccs1 (stereo not given) -12.7%
Cc1cc(C)cc(NC(=O)CSc2nc(=O)n(CCN3CCOCC3)c3c2CCC3)c1 -1.89%
Cc1noc(C)c1-c1ccc2ncnc(NCc3ccc(F)c(F)c3)c2c1 -7.12%
Cc1ccc(CNC(=O)CSc2c(C)cnc3c2c(=O)n(C)c(=O)n3C)cc1 -9.06%
Cc1cc2c(s1)c1cnn(Cc3c(F)cccc3Cl)c(=O)c1n2C -0.0245%
CCC(=O)Nc1ccccc1-c1nc2ccccc2n(CC(=O)Nc2ccc(C)c(C)c2)c1=O -8.24%
COc1ccc(CCC(=O)NCc2ccc3c(c2)CCN3C(=O)c2ccc(F)cc2)cc1 -7.47%
COc1cccc(NC(=O)c2ccc3nc(CCc4ccccc4)oc3c2)c1 14.7%
COC(=O)c1ccccc1S(=O)(=O)Nc1ccc(OC)cc1 12.7%
O=c1c2ccccc2nc2sc(Nc3ccc(Oc4ccccc4)cc3)nn12 -0.254%
Cc1ccc(C(=O)NC2CCN(C#N)CC2)cc1 5.3%
COc1ccc(Cn2cc(C(=O)c3ccc(C)cc3)c(=O)c3cc(OC)c(OC)cc32)cc1 8.62%
Cc1cccc2c1-c1sc(C(=O)Nc3ccc(F)cc3F)cc1CO2 -0.856%
O=C(NC1CC(=O)N(c2ccc(F)cc2)C1)c1ccc(S(=O)(=O)N2CCCC2)cc1 (stereo not given) -9.06%
CC(C)(C)NS(=O)(=O)c1cccc(Nc2nn3c(=O)c4ccccc4nc3s2)c1 102%
N#Cc1nc(Nc2cccc(Cl)c2)nc(NC2CCCC2)n1 1.36%
Cc1ccc2sc(N(Cc3cccnc3)C(=O)C3COc4ccccc4O3)nc2c1C (stereo not given) 6.41%
c1coc(CCNc2ncnc3ccc(-c4ccc5c(c4)OCO5)cc23)c1 26.5%
COc1ccc(C2=Nn3c(nnc3-c3ccccc3O)SC2)cc1 9.34%
CCc1nnc(SCc2c(F)cccc2Cl)c2cc3sccc3n12 0.246%
O=C1CCc2cc(S(=O)(=O)Nc3cccc(Oc4ccccc4)c3)ccc2N1 4.76%
COc1ccc(OC)c(NC(=O)C2CCN(S(=O)(=O)c3ccc(C)cc3)CC2)c1 12.5%
COc1ccc(Cl)cc1NC(=O)CSc1nc2ccccc2c2nc(-c3ccccc3)nn12 -6.43%
Cc1cccc(C(=O)NCCc2nc3ccccc3n2Cc2ccccc2Cl)c1 -1.58%
COc1cccc(C2c3c(ncn(-c4cccc(Br)c4)c3=N)Oc3ccc4ccccc4c32)c1 (stereo not given) 14.3%
COc1ccc(N2CCN(S(=O)(=O)c3ccc4c(c3)CC(=O)N4)CC2)cc1 31.3% [at 230 µM]
COc1cc(Cl)c(C)cc1Nc1nnc(-n2nc(C)cc2C)c2ccccc12 0.488%
Cc1ccc(CNc2ncnc3cc(-c4ccc5c(c4)OCO5)ccc23)o1 62%
O=C(CC1Oc2ccc(Cl)cc2NC1=O)NCc1ccccc1 (stereo not given) 1.66%
CCOc1ccccc1CNC(=O)c1ccc2c(c1)nc1n2CCC(C)C1 (stereo not given) -1.31%
O=S(=O)(c1ccc2nc(NCc3ccccc3Cl)ccc2c1)N1CCCCC1 44.9%
CN(Cc1cncn1C)c1ncnc2ccc(-c3ccc4c(c3)OCO4)cc12 -0.072%
CCCCN(CC)CCCNC(=O)Cn1ncc2c([nH]c3ccc(C)cc32)c1=O -1.71%
COc1cc(OC)c2c(C)cc(=O)oc2c1C(CCN1CCCCC1)c1ccc(N(C)C)cc1 (stereo not given) 0.75%
CCOC(=O)C1CCN(C(=O)CSc2c3c(nc4ccc(Cl)cc24)CCCC3)CC1 -0.165%
CCCC(=O)Nc1cc(C(=O)NCc2ccc(OC)cc2)ccc1S(=O)(=O)c1ccc(Cl)cc1 8.08%
COc1ccc(CNC(=O)c2ccc3c(c2)nc2n3CCOC2)c(OC)c1 0.756%
COC(=O)c1ccc(NC(=O)c2cnn(-c3ccc(Cl)cc3)c2C2CCN(C(=O)OC(C)(C)C)CC2)cc1 22.6%
Cc1ccc(Cn2ncc3c4sc(C)cc4n(C)c3c2=O)c(C)c1 2.78%
CC(Nc1ncnc2ccc(-c3ccc4c(c3)OCO4)cc12)c1ccco1 (stereo not given) 14.7%
CCCN1CCC(=O)N(C(CSc2ccc(OC)cc2)Cc2ccccc2)CC1 (stereo not given) -9.3%
Cc1ccccc1CN1CCC(CNC(=O)c2cc3ccc4cccnc4c3[nH]2)CC1 2.12%
COc1cccc(C2C(C(=O)Nc3ccc(C)cc3C)=C(C)Nc3c(C(=O)Nc4ccccc4)cnn32)c1 (stereo not given) 11.3%
COC(=O)C(CC(C)C)NS(=O)(=O)c1cc(Br)ccc1Br (stereo not given) -1.84%
Cc1ccc(-c2nc3ccccn3c2Nc2ccc(F)cc2)o1 -7.84%
CCOC(=O)c1c(N)n(-c2cccc(C)c2C)c2nc3ccccc3nc12 2.25%
COc1ccc(C2Nc3ccccc3C(=O)N2Cc2ccc(CNC(=O)CO)cc2)cc1COc1ccc(NC(C)=O)cc1 (stereo not given) 21.7%
Cc1ccc(-c2nnc3c4ccccc4c(C)nn23)cc1NC(=O)c1cccc(Br)c1 -5.3%
COc1ccc(C2Nc3ccccc3C(=O)N2Cc2ccccc2)cc1COc1ccc(C(N)=O)cc1 (stereo not given) 29.2%
O=C(CSCc1cnn(-c2ccccc2)c1-n1cccc1)NCc1ccc(Cl)cc1 26.7%
COc1ccc(C2/C=C\CN(Cc3ccco3)C(C)C(=O)N2Cc2ccc(F)cc2)cc1 (stereo not given) 25.5%
CS(=O)(=O)c1ccc(-c2nnc(NC(=O)c3ccc4c(c3)OCCO4)o2)cc1 0.171%
CN(C)c1ccc(C(=O)NCC(=O)OC(C(=O)Nc2cc(C(F)(F)F)ccc2Cl)c2ccccc2)cc1 (stereo not given) -0.299%
Cc1ccc(Nc2c(-c3ccc(Cl)cc3)nc3sccn23)c(C)c1 1.8%
CNC(=O)CN1C(=O)c2cccnc2Sc2ccccc21 8.77%
COc1ccc(N2CCN(C(=O)c3c(C)oc4nc(C)nc(N5CCCC5)c34)CC2)cc1 7.79%
COc1ccc(-c2ccc3ncnc(NCc4cccs4)c3c2)cc1OC 0.753%
O=C(O)c1ccc(Cn2c(SCc3ccc(F)cc3)nc3ccncc32)cc1 -0.106%
Cc1cc2c(cc3c(SCc4nc(-c5ccccc5)oc4C)nnc(C)n32)o1 8.69%
COC(=O)c1cnn(-c2ccc(C(=O)Nc3ccc(OC(F)(F)F)cc3)cc2)c1N -8.42%
C=C1CCN(C(CC(C)C)C(=O)NCc2cc(OC)c(OC)c(OC)c2)S(=O)(=O)c2ccccc21 (stereo not given) 3.4%
NC(=O)C1CCN(c2ncc(-c3ccc(Cl)cc3)s2)CC1 6.84%
Cc1ccc(-c2nc(=N)sn2Cc2ccccc2)cc1 0.942%
O=C(COc1ccccc1F)Nc1ccc(C(=O)OCc2cc(=O)n3nc(C4CC4)sc3n2)cc1 -6.29%
CCOC(=O)c1cccc(NC(=O)Cn2cnc3nc4c(cc3c2=O)CCCC4)c1 -0.357%
O=S(=O)(NCCc1nnc2ccc(SCc3ccc(Cl)cc3Cl)nn12)c1ccccc1 -1.54%
Brc1ccc2c(c1)NC(c1cccnc1)=NC(c1ccccc1)=N2 -8.22%
C=CCNC(=O)c1ccc2nc(-c3ccco3)c(-c3ccco3)nc2c1 20.3%
Oc1ccc(Br)cc1C1C=C(c2ccc3c(c2)OCO3)NC(c2ccc(Cl)cc2)N1 (stereo not given) 52.8%
O=C(O)c1ccc2c(c1)N(Cc1ccc(F)cc1)C(=O)c1ccccc1S2=O (stereo not given) 0.384%
Cc1ccc2[nH]c3c(=O)n(CC(=O)NC(C)C)ncc3c2c1 5.47%
